Source: PubChem BioAssay
FBA Mtb inh: inhibitors of M. tuberculosis fructose-bisphosphate aldolase; P9WQA3; purified M. tuberculosis FBA, fluorescence read-out; inhibition, % at 1 µM; 360,000 compounds, 2.3% hits; in the data active = inhibition above about 27%;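 also: 0% = vehicle and 100% = reference inhibitor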
Mtb UGM inh: Mtb UDP-galactopyranose mutase inhibition | P9WIQ1 | purified UGM, fluorescence polarization probe displacement | inhibition, % at 10 µM | 320,000 compounds, 0.06% hits; in the data active = inhibition above about 10%, passing the limit was not always enough
Rv3671c protease: inhibitors of M. tuberculosis serine protease Rv3671c; 320,000 compounds, 0.048% hits; P9WHR9; inhibition, % at 5.96 µM; in the data active = inhibition above about 38%;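 also: extracellular domain of Rv3671c used as enzyme; 0% = enzyme with DMSO and 100% = no enzyme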
Target sequence (P9WHR9 whole entry, looked up, the tested form may be a part): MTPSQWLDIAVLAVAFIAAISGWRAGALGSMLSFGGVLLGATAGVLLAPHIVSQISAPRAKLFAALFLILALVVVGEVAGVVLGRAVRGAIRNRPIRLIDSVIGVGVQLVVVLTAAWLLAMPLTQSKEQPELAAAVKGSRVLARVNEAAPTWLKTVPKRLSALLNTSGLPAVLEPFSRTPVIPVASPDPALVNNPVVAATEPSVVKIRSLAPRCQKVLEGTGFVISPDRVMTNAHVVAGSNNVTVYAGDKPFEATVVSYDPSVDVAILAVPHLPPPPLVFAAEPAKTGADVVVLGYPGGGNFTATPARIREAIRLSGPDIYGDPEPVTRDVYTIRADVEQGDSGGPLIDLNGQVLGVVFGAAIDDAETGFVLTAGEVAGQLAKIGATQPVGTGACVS
GDH-TPI inh: inhibits GDH-TPI coupling enzymes, artifact for Mtb FBA screen | GDH-TPI coupled enzyme counterscreen, NADH absorbance | 360,000 compounds, 1.2% hits | inhibition, % at 4.8 µM | AID 588335; in the data active = inhibition above about 30%;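 also: 0% = DMSO wells and 100% = wells lacking the enzyme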
FadD28 binding: M. tuberculosis FadD28 bisubstrate binding inhibition | FadD28 bisubstrate probe binding, fluorescence polarization | inhibition, % at 12.5 µM | 360,000 compounds, 0.22% hits | AID 588549; in the data active = inhibition above about 8.5%, passing the limit was not always enough
Mtb hypoxia rep: Mtb hypoxia fluorescent reporter inhibition. M. tuberculosis hypoxia-regulated fluorescent reporter, fluorescence. fluorescence inhibition, % (test concentration not listed). 300,000 compounds, 0.1% hits; in the data active = fluorescence inhibition mostly above about 23%, no sharp cut-off; inactive = mostly below about 17%
An asterisk follows results filed as active; x = no result shown; + = active, no number. Only some compounds are listed: those with a hit (about 3.5% of all), similar ones and a draw of the others.

SMILES	FBA Mtb inh	Mtb UGM inh	Rv3671c protease	GDH-TPI inh	FadD28 binding	Mtb hypoxia rep
COc1ccc2c(CC(=O)N[C@@H](Cc3ccccc3)C(=O)O)cc(=O)oc2c1C	149*	0	x	21	0	0
O=C(/C=C/C=C/c1ccc2c(c1)OCO2)N1CCCCC1	2	6	1	41*	-3	x
N#C/C(=C(/O)CSc1n[nH]c(N)n1)c1nc2ccccc2[nH]1	4	0	-6	32*	-2	15
CCOC(=O)Cc1c(C)nc(N)[nH]c1=O	0	-3	0	1	-1	9
COc1ccc(C2C(C(=O)c3cccs3)=C(O)C(=O)N2c2nncs2)cc1 (configuration not stated)	-2	13*	0	7	-9	-1
Oc1ccc(/C=N/N=C/c2ccc(O)c(O)c2)cc1O	0	5	-10	43*	3	x
CC(=O)Nc1ccc2nc(NC(=O)COc3ccc([N+](=O)[O-])cc3)sc2c1	2	0	0	7	-2	-3
Cc1c(C2(O)CCCCC2)[nH]c2ccc(C(F)(F)F)cc12	4	5	-1	6	0	x
C#Cc1ccc(C2C=C(C(=O)O)OC(OCCCCO)C2)cc1 (configuration not stated)	x	x	x	x	x	4
Cc1nc(Nc2ccc3c(c2)OCCO3)c2oc3ccccc3c2n1	3	0	-9	13	-2	12
CC(C)c1ccccc1-n1c(SCC(=O)c2ccc3c(c2)NC(=O)CO3)nc2ccccc2c1=O	122*	-3	-67	13	-5	1
O=C1c2ccccc2NC(c2ccccc2F)N1NS(=O)(=O)c1ccccc1 (configuration not stated)	13	-2	-9	3	1	3
CN1CCN(C(=O)C2=CC(C3CCCCC3)CC(OCCCCO)O2)CC1 (configuration not stated)	x	x	x	x	x	8
CN1CCN(c2ccc(-c3cccc4nccn34)cn2)CC1	+	x	x	30	-1	x
COC(=O)Cn1c(=O)c(C(=O)CCl)c(N)n(Cc2ccccc2)c1=O	1	-2	7	5	-4	14
COc1ccc(N2CCN(c3ncnc4c3[nH]c3ccccc34)CC2)cc1	0	0	1	3	-3	6
CCOC(=O)N/N=C/c1ccc(F)cc1F	1	-2	-7	5	-4	x
COC(=O)C1=CN(c2ccc(OC)cc2)C=C(C(=O)OC)C1c1cccc(F)c1	26	-2	-4	-1	-3	4
O=C(CN1CCCC1)Nc1ccc(F)cc1	-2	0	8	-1	-4	-2
COCCn1c(C)cc(/C=C(\C#N)C(=O)OC(C)C(=O)Nc2ccc(NC(C)=O)cc2)c1C (configuration not stated)	0	-1	-3	39*	-5	2
Cc1cccc(C(=O)ON=C2CC3CCC2(C)C3(C)C)c1 (configuration not stated)	x	x	x	x	x	-12
COc1cccc(Cn2c3ccc(NC(=O)CCc4ccc(F)cc4)cc3c(=O)n2C)c1	151*	x	x	4	-4	x
Cc1ccc[n+](CC(=O)Nc2ccc([N+](=O)[O-])cc2)c1	2	-1	9	42*	1	3
Cc1cc(=O)oc2cc(NC(=O)CC3(CC(=O)O)CCCC3)ccc12	+	1	5	20	-2	-2
O=c1c2ccccc2[nH]c2ccccc12	139*	2	0	4	0	x
SMILES	FBA Mtb inh	Mtb UGM inh	Rv3671c protease	GDH-TPI inh	FadD28 binding	Mtb hypoxia rep
Cc1ccc2nc3c(cc(C(=O)NCc4ccccc4)c(=N)n3CCCn3ccnc3)c(=O)n2c1	131*	x	x	11	-1	12
CCOC(=O)CN1C=C(c2ccc3ccccc3n2)C(C[N+](=O)[O-])c2ccccc21 (configuration not stated)	19	17*	5	9	-4	9
CCOC(=O)c1nnc(-c2ccccc2)[nH]c1=O	0	-2	-7	9	0	0
CC(=NNC(=O)Nc1ccccc1)c1ccc(C)cc1	x	x	x	x	x	12
O=C(O)c1ccc(N/N=C/C=C/c2ccccc2[N+](=O)[O-])cc1	-7	-2	6	39*	2	x
COc1cccc(/C=N/NC(=O)c2ccc3nc[nH]c3c2)c1	-1	-2	2	12	-3	x
Cn1c(C(=O)N[C@@H](Cc2ccccc2)C(=O)NCCC(=O)O)cc2cc(Cl)ccc21	3	-1	x	14	0	4
COc1cc(N)c2ncccc2c1Cl	46*	x	x	12	0	7
Cc1ccc(C(=O)C=Cc2ccc3c(c2)OCO3)c(C)c1	3	x	x	11	-2	x
Cc1ccc(OCC(=O)NC2CC(C)(C)NC(C)(C)C2)cc1C	0	-1	-7	-4	-3	1
NS(=O)(=O)c1ccc(NC(=O)/C=C/c2ccc3c(c2)OCO3)cc1	22	0	-22	36*	-7	10
N#Cc1ccc(C(=O)OCC(=O)N2CCN(C(=O)c3ccco3)CC2)cc1	-3	2	7	-1	-4	14
CC1CN(C(C)CO)C(=O)c2cccc(NC(=O)Nc3ccc4c(c3)OCO4)c2OC1CN(C)Cc1ccc(-c2ccccc2)cc1 (configuration not stated)	x	x	x	x	x	9
N#C/C(=C\c1ccc(O)c(O)c1)C(=O)NCCc1ccccc1	-16	-2	2	11	11*	x
COc1ccc2cc3cc(C(=O)N4CCCC(C)C4)oc3nc2c1 (configuration not stated)	14	0	-12	18	0	17
CCc1cc2c(-c3ccccc3)cc(=O)oc2cc1OC(C)C(=O)O (configuration not stated)	4	1	5	14	-8	3
CC(c1ccco1)N(C(=O)c1cc(Cl)cc(Cl)c1)c1ccccn1 (configuration not stated)	1	1	0	1	-8	-1
Cn1c(=O)c2cc(NC(=O)CCc3ccccc3)ccc2n1Cc1cccc(C(F)(F)F)c1	127*	x	x	15	-3	x
Cc1cccn2c(=O)c(/C=C(\C#N)C(=O)NC3CCS(=O)(=O)C3)c(N3CCC(C(N)=O)CC3)nc12 (configuration not stated)	192*	-2	-4	0	-3	-3
COCCn1c(C)cc2c(c1=O)C(c1ccco1)C(C#N)=C(N)O2 (configuration not stated)	49*	0	-7	6	-1	-10
O=C(N/N=C/c1cc(Br)c(O)c(Br)c1)C1CC1	3	0	3	31*	-2	x
Cc1cc(N(CCCl)CCCl)ccc1C=NNC(=O)c1cccnc1	3	x	x	51*	4	12
CCC1=NN2C(=N)/C(=C/c3c(C)nn(-c4ccccc4)c3Cl)C(=O)N=C2S1	7	0	-7	7	-1	7
Cc1cc(C(=O)N/N=C/c2cccn2C)no1	0	1	0	31*	-1	x
COc1cc(/C=N/NC(=O)c2ccc(NC(=O)C3CCCCC3)cc2)ccc1O	-2	0	x	35*	-1	x
SMILES	FBA Mtb inh	Mtb UGM inh	Rv3671c protease	GDH-TPI inh	FadD28 binding	Mtb hypoxia rep
COc1ccc(/C(C)=N/Nc2ccc(C(=O)O)cc2)cc1OC	4	x	-13	56*	2	x
CC(C)C(=O)Nc1ccc(-c2nc3cccnc3o2)cc1	+	-1	5	35*	-2	17
Cc1cc2c(C)cc(=O)oc2c2c1NCCC2	+	2	1	2	2	3
COC(=O)c1cnn(-c2ccccc2)c1/C=N/NC(=S)Nc1ccccc1	2	6	-12	18	-3	x
COc1cc(C=NS(=O)(=O)CCc2ccccc2)cc(OC)c1O	x	x	x	x	x	2
CCc1cccc2c(C(=O)COC(=O)c3ccccc3)c[nH]c12	-4	0	-7	3	18*	3
COc1ccc(NC(=O)Nc2cccc3c2OC(CN(C)S(=O)(=O)c2ccccc2)C(C)CN(C(C)CO)C3=O)cc1 (configuration not stated)	x	x	x	x	x	13
COc1ccc(N/N=C(\C#N)C(N)=O)cc1	-5	-5	6	20	0	x
